In PubChem BioAssay (NCATS):
Records with an inconclusive call do not appear. Entries that show only a call come without a potency. Unmarked numbers belong to inactive results. Activity calls are given as the source filed them. The call rests on the fitted dose curve; in most records, active means well fitted curve in the direction sought with a large enough effect; inconclusive means small, poorly fitted or top-dose-only effect, or another doubt; inactive means no such curve, though single readings can be large; an effect the other way counts as inactive or inconclusive.

Legend:
[1] = tested on: C33A; assay: Primary qHTS to identify gynecologic anti-cancer compounds using libraries of approved drugs and bioactive compounds (AID 1345084); details: Gynecologic cancer cell panel viability, ATPlite luminescence, 48 h; series mostly up to 57.5 µM; further: nearly all actives have a fitted effect of over 55% in size; further: potency means the concentration at half of the fitted maximal effect
Summary of the method: (§1)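 In this quantitative HTS, cell killing is estimated from loss of ATP-dependent luciferase light. Cells see five compound concentrations over a 48 h exposure.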

[2] = tested on: CAOV3; assay: as above; details: Gynecologic cancer cell panel viability, ATPlite luminescence, 48 h; series mostly up to 57.5 µM
Summary of the method: as §1

[3] = tested on: CASKI; assay: as above; details: Gynecologic cancer cell panel viability, ATPlite luminescence, 48 h; series mostly up to 57.5 µM
Summary of the method: as §1

[4] = tested on: Es-2; assay: as above; details: Gynecologic cancer cell panel viability, ATPlite luminescence, 48 h; series mostly up to 57.5 µM
Summary of the method: as §1

[5] = tested on: HeLa; assay: as above; details: Gynecologic cancer cell panel viability, ATPlite luminescence, 48 h; series mostly up to 57.5 µM
Summary of the method: as §1

[6] = tested on: Hek293T; assay: as above; details: Gynecologic cancer cell panel viability, ATPlite luminescence, 48 h, control line for the selectivity index; series mostly up to 57.5 µM
Summary of the method: as §1

[7] = tested on: JEG-3; assay: as above; details: Gynecologic cancer cell panel viability, ATPlite luminescence, 48 h; series mostly up to 57.5 µM
Summary of the method: as §1

[8] = tested on: OV90; assay: as above; details: Gynecologic cancer cell panel viability, ATPlite luminescence, 48 h; series mostly up to 57.5 µM
Summary of the method: as §1

[9] = tested on: PA-1; assay: as above; details: Gynecologic cancer cell panel viability, ATPlite luminescence, 48 h; series mostly up to 57.5 µM
Summary of the method: as §1

[10] = tested on: SKOV3; assay: as above; details: Gynecologic cancer cell panel viability, ATPlite luminescence, 48 h; series mostly up to 57.5 µM
Summary of the method: as §1

[11] = tested on: Tov-21-G; assay: as above; details: Gynecologic cancer cell panel viability, ATPlite luminescence, 48 h; series mostly up to 57.5 µM
Summary of the method: as §1

[12] = tested on: Tov112D; assay: as above; details: Gynecologic cancer cell panel viability, ATPlite luminescence, 48 h; series mostly up to 57.5 µM
Summary of the method: as §1

[13] = qHTS assay to identify inhibitors of the type 1 interferon - major histocompatibility complex class I in skeletal muscle: Counter screen cell viability and HiBit confirmation (AID 1347412); details: iHSKM muscle cells + IFN-b, HiBiT or CellTiter-Glo, 24 h; HiBiT; further: potency means the concentration at half of the fitted maximal effect; nearly all actives have a fitted effect of over 60% in size
Summary of the method: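 After 24 h with human IFN-beta (4 ng/ml) and compound titrations (top 46 uM final, 1:3, 12 points), HLA-B HiBit myoblasts were lysed for either Nano-Glo HiBiT luminescence or CellTiter Glo viability on paired plates.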

[14] = Drug repurposing screens with cells derived from glioblastoma tumor samples (AID 1345199); details: GBM patient neurospheres viability, ATP luminescence, 48 h; further: nearly all actives have a fitted effect of over 40% in size
Summary of the method: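 Four patient lines of CD133+ GBM neurospheres were screened at several concentrations; hits were retested in those lines plus three slower-growing GBM lines, using 48-hour treatment and ATP-based viability.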

Row | SMILES | Potency [1] | Potency [2] | Potency [3] | Potency [4] | Potency [5] | Potency [6] | Potency [7] | Potency [8] | Potency [9] | Potency [10] | Potency [11] | Potency [12] | Potency [13] | activity, negative = cell killing ([14]; at 45.9 µM (top of the series), tumour line B) | activity, negative = cell killing ([14]; at 45.9 µM (top of the series), tumour line D) | activity, negative = cell killing ([14]; at 46.1 µM (top of the series), tumour line C)
1 | Cc1nc(C#Cc2ccnc(Cl)c2)c(C)n1-c1ccc(OC(F)(F)F)cc1 | inactive | inactive | inactive | inactive | inactive | inactive | inactive | inactive | inactive | inactive | inactive | inactive | – | – | – | –
2 | CN1CCN(c2ccc(-c3cccc(CN4CCOCC4)c3)cc2NC(=O)c2c[nH]c(=O)cc2C(F)(F)F)CC1 | inactive | inactive | inactive | inactive | inactive | inactive | inactive | inactive | inactive | inactive | inactive | inactive | – | – | – | –
3 | Cc1cc2c(N3CCCC3)nc(N3CCCC3)nc2n1C | inactive | inactive | inactive | inactive | inactive | inactive | inactive | inactive | inactive | inactive | inactive | inactive | – | – | – | –
4 | COc1cc(C(=O)NC(=S)Nc2cccc(NC(=O)c3ccccc3)c2)cc(OC)c1OC | inactive | inactive | inactive | inactive | inactive | inactive | inactive | inactive | inactive | inactive | inactive | inactive | – | – | – | –
5 | CCc1c(Cl)c(O)c(Cl)c(O)c1C(=O)O[C@H]1[C@H](O)[C@H](OC)[C@H](OC/C2=C\C=C\C[C@H](O)/C(C)=C\[C@H](CC)[C@@H](O[C@@H]3OC(C)(C)[C@@H](OC(=O)C(C)C)[C@H](O)[C@@H]3O)/C(C)=C/C(C)=C/C[C@@H]([C@@H](C)O)OC2=O)O[C@@H]1C | inactive | inactive | inactive | inactive | inactive | inactive | inactive | inactive | inactive | inactive | inactive | inactive | – | – | – | –
6 | C=C1C(=O)OC2C1CCC1(C)C(O)CCC(=C)C21 (configuration not stated) | inactive | inactive | inactive | inactive | inactive | inactive | inactive | inactive | inactive | inactive | inactive | inactive | – | – | – | –
7 | C1=C/COCc2cc(ccc2OCCN2CCCC2)Nc2nccc(n2)-c2cccc(c2)COC/1 | 11.2 µM (active) | 11.2 µM (active) | 3.55 µM (active) | 14.1 µM (active) | 3.98 µM (active) | 7.94 µM (active) | 11.2 µM (active) | 17.8 µM (active) | 2.82 µM (active) | 8.91 µM (active) | 10 µM (active) | 11.2 µM (active) | 3.52 µM (active) | – | – | –
8 | COc1cc2c(cc1OCCCN1CCCC1)N=C(N)C21CCC1 | inactive | inactive | inactive | inactive | inactive | inactive | inactive | inactive | inactive | inactive | inactive | inactive | – | – | – | –
9 | CCC[C@@]1(CCc2ccccc2)CC(O)=C([C@H](CC)c2cccc(NS(=O)(=O)c3ccc(C(F)(F)F)cn3)c2)C(=O)O1 | inactive | inactive | inactive | inactive | inactive | inactive | inactive | inactive | inactive | inactive | inactive | inactive | – | -17% | -1.26% | -12.2%
10 | C/C=C/C1=CC2=C(CO1)C(=O)C(C)(OC(=O)c1c(C)cc(O)cc1OC)C(O)C2 (configuration not stated) | inactive | inactive | inactive | inactive | inactive | inactive | inactive | inactive | inactive | inactive | inactive | inactive | – | – | – | –
11 | Cn1c(SCC(=O)N2CCC[C@H]2C(=O)Nc2ccccc2-c2ccccc2)nc2ccccc21 | inactive | inactive | inactive | inactive | inactive | inactive | inactive | inactive | inactive | inactive | inactive | inactive | – | – | – | –
12 | CC(=O)OC1CC(C)C2(CCC3(CC(=O)OC3O)O2)C2(C)CCCC(C)(C)C12 (configuration not stated) | inactive | inactive | inactive | inactive | inactive | inactive | inactive | inactive | inactive | inactive | inactive | inactive | – | – | – | –
13 | COc1cc(CCc2ccc(OCC=C(C)C)cc2)cc(OC)c1OC | inactive | inactive | inactive | inactive | inactive | inactive | inactive | inactive | inactive | inactive | inactive | inactive | – | – | – | –
14 | C=C(C(=O)OC)[C@@H]1CC=C2C=CC(=O)[C@H](C)[C@@]2(C)C1 | inactive | inactive | inactive | inactive | inactive | inactive | inactive | inactive | inactive | inactive | inactive | inactive | – | – | – | –
